# Publication PMC7862700, “An all-to-all approach to the identification of sequence-specific readers for epigenetic DNA modifications on cytosine”
# Assays:
# Experiment in all cases: DAPPL (digital affinity profiling via proximity ligation, sequencing); 10 mM Tris-HCl pH 7.5, 50 mM NaCl, 1 mM DTT, 4% glycerol, room temperature, 30 min; GST-TFs on glutathione beads, 16-mer random dsDNA library, 0.1% formaldehyde crosslink after washing; high values mean tight binding
# FLI1 = target: T1, FLI1 (Homo sapiens, UniProt Q01543 1-452); conditions: protein: recombinant; tags: N-terminal GST; dsDNA, one strand shown
# T1 sequence: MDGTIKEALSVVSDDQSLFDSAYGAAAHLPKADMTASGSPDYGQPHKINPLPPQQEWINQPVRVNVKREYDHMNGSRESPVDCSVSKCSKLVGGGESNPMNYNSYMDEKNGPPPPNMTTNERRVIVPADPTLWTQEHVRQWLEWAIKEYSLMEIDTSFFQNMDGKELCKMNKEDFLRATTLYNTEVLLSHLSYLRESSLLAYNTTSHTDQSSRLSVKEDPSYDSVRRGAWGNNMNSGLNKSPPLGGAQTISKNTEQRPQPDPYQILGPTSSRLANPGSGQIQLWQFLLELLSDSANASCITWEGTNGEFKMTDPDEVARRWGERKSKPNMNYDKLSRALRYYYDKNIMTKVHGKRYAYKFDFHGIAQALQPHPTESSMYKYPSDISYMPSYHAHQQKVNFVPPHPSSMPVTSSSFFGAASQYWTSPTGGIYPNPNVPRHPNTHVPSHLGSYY
# Procedure, shortened: (§1)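 Pools were built from human transcription factors expressed in yeast as GST fusions, captured on glutathione beads and DNA-barcoded, along with a tag-only sample. Incubation with 200 nmole of a 16-mer random double-stranded DNA library lasted 30 min at room temperature in Tris/NaCl/DTT/glycerol buffer, and was followed by washing, 0.1% formaldehyde crosslinking, proximity ligation, PCR amplification and Illumina NextSeq500 sequencing. Binding signal is the quotient of each hexamer's read frequency for a factor and its frequency for the tag-only sample.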
# ELK1 = target: T2, ELK1 (Homo sapiens, UniProt P19419 1-428); conditions: protein: recombinant; tags: N-terminal GST; dsDNA, one strand shown
# T2 sequence: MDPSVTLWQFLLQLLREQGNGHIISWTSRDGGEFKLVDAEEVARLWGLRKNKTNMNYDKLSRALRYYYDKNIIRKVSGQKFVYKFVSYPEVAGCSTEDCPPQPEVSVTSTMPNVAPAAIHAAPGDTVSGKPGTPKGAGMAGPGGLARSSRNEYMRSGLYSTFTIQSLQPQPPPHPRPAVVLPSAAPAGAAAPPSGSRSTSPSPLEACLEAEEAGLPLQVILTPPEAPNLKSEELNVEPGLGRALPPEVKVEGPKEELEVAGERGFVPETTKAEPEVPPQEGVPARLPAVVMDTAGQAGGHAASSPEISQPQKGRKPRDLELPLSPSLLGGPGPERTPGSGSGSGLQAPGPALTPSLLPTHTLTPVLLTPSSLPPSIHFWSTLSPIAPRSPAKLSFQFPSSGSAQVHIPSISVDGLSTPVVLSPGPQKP
# Procedure, shortened: as §1
# GABPA = target: T3, GABPA (Homo sapiens, UniProt Q06546 1-454); conditions: protein: recombinant; tags: N-terminal GST; dsDNA, one strand shown
# T3 sequence: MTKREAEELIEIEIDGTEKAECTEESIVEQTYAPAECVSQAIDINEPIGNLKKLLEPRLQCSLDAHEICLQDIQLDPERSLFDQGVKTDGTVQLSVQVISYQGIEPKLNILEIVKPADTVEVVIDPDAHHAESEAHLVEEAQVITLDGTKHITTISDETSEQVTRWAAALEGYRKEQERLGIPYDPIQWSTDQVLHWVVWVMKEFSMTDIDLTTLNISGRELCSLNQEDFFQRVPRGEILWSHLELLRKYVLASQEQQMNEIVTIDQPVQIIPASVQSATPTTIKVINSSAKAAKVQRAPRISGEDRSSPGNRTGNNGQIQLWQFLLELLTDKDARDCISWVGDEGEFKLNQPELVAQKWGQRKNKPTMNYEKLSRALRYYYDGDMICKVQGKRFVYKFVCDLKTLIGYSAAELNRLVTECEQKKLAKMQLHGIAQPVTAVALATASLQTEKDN
# Procedure, shortened: as §1
# ERG = target: T4, ERG (Homo sapiens, UniProt P11308 1-479); conditions: protein: recombinant; tags: N-terminal GST; dsDNA, one strand shown
# T4 sequence: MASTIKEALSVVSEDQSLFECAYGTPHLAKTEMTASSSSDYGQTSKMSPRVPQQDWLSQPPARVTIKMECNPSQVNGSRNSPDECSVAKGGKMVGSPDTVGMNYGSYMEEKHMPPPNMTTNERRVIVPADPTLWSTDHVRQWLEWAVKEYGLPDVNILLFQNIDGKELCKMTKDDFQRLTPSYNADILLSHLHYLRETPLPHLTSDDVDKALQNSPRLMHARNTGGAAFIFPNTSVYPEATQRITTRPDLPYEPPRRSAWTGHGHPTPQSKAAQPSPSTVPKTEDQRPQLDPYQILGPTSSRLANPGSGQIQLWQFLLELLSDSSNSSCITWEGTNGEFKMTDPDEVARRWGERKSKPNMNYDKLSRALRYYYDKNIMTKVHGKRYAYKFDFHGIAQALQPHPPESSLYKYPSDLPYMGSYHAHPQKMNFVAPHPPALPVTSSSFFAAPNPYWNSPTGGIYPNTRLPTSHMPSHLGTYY
# Procedure, shortened: as §1
# ELF1 = ELF1 (Homo sapiens, UniProt P32519 1-619); conditions: protein: recombinant; tags: N-terminal GST; dsDNA, one strand shown
# Procedure, shortened: as §1
# EHF = target: T5, EHF (Homo sapiens, UniProt Q9NZC4 1-300); conditions: protein: recombinant; tags: N-terminal GST; dsDNA, one strand shown
# T5 sequence: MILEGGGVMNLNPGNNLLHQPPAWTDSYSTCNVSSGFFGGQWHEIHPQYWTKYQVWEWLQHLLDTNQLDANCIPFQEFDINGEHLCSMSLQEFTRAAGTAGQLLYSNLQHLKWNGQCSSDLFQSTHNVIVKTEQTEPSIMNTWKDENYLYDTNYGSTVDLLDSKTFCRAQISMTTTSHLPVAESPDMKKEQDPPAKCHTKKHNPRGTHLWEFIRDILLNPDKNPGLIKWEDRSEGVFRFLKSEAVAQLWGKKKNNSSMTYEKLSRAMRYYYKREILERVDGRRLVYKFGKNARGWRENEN
# Procedure, shortened: as §1
# SPI1 = SPI1 (Homo sapiens, UniProt P17947 1-270); conditions: protein: recombinant; tags: N-terminal GST; dsDNA, one strand shown
# Procedure, shortened: as §1
# SPIB = SPIB (Homo sapiens, UniProt Q01892 1-262); conditions: protein: recombinant; tags: N-terminal GST; dsDNA, one strand shown
# Procedure, shortened: as §1
# ELK3 = target: T6, ELK3 (Homo sapiens, UniProt P41970 1-407); conditions: protein: recombinant; tags: N-terminal GST; dsDNA, one strand shown
# T6 sequence: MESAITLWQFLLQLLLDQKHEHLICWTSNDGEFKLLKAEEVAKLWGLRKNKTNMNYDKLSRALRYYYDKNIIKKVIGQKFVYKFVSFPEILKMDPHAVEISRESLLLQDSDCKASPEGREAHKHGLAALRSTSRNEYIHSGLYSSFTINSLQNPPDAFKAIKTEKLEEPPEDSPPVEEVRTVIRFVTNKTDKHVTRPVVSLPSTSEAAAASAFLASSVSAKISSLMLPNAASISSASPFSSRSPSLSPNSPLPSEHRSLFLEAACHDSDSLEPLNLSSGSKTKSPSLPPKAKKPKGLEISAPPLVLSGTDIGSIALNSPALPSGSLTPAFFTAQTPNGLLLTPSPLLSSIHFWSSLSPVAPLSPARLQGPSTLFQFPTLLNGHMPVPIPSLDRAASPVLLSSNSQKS
# Procedure, shortened: as §1
# FEV = target: T7, FEV (Homo sapiens, UniProt Q99581 1-238); conditions: protein: recombinant; tags: N-terminal GST; dsDNA, one strand shown
# T7 sequence: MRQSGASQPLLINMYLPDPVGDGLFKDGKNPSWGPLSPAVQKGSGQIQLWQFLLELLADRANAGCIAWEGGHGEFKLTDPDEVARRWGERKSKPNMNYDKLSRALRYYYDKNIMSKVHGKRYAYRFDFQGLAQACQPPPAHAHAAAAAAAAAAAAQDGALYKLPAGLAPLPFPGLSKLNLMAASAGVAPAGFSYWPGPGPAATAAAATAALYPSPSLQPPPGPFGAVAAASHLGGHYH
# Procedure, shortened: as §1
# ETV5 = ETV5 (Homo sapiens, UniProt P41161 1-510); conditions: protein: recombinant; tags: N-terminal GST; dsDNA, one strand shown
# Procedure, shortened: as §1
# HSF1 = HSF1 (Homo sapiens, UniProt Q00613 1-529); conditions: protein: recombinant; tags: N-terminal GST; chain copies: 3; dsDNA, one strand shown
# Procedure, shortened: as §1
# SPIC = target: T8, SPIC (Homo sapiens, UniProt Q8N5J4 1-248); conditions: protein: recombinant; tags: N-terminal GST; dsDNA, one strand shown
# T8 sequence: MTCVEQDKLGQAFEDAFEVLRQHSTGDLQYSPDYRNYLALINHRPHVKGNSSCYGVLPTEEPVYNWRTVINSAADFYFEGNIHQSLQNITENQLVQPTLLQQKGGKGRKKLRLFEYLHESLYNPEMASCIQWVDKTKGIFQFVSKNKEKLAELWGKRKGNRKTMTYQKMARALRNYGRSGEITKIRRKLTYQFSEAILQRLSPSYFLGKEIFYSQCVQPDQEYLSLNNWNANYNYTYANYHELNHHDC
# Procedure, shortened: as §1
# ELF4 = ELF4 (Homo sapiens, UniProt Q99607 1-663); conditions: protein: recombinant; tags: N-terminal GST; dsDNA, one strand shown
# Procedure, shortened: as §1
# ELK4 = target: T9, ELK4 (Homo sapiens, UniProt P28324-2 1-405); conditions: protein: recombinant; tags: N-terminal GST; dsDNA, one strand shown
# T9 sequence: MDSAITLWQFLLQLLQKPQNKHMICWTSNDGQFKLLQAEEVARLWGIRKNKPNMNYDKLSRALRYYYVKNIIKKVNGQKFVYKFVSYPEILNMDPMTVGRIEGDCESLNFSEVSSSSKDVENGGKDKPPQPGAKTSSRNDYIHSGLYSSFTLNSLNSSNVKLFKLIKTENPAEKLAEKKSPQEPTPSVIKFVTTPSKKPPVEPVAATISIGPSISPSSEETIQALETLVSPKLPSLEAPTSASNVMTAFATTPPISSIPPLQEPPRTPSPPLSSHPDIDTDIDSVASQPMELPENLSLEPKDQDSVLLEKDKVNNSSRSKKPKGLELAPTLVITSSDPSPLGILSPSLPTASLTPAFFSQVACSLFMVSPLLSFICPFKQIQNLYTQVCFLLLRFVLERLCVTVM
# Procedure, shortened: as §1
# ETV2 = target: T10, ETV2 (Homo sapiens, UniProt O00321 1-342); conditions: protein: recombinant; tags: N-terminal GST; dsDNA, one strand shown
# T10 sequence: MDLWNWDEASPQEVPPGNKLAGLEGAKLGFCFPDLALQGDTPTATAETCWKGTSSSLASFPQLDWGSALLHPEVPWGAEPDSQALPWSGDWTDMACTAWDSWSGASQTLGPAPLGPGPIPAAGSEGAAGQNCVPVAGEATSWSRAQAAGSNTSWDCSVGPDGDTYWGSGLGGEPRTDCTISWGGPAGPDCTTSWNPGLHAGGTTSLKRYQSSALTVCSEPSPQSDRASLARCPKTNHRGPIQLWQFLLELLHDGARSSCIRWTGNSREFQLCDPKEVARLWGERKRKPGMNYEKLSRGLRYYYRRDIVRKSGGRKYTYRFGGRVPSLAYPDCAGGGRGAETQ
# Procedure, shortened: as §1
# ELF3 = target: T11, ELF3 (Homo sapiens, UniProt P78545 1-371); conditions: protein: recombinant; tags: N-terminal GST; dsDNA, one strand shown
# T11 sequence: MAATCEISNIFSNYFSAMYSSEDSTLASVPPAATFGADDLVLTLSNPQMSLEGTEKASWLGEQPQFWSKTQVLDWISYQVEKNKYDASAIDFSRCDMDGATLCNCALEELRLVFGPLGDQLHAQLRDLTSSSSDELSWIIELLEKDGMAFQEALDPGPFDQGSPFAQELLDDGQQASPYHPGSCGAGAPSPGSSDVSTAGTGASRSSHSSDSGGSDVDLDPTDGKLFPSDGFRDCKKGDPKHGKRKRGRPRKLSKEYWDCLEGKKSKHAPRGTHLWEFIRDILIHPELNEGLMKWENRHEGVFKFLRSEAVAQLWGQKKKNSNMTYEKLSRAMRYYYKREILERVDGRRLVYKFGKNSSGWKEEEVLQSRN
# Procedure, shortened: as §1
# CRX = CRX (Homo sapiens, UniProt O43186 1-299); conditions: protein: recombinant; tags: N-terminal GST; dsDNA, one strand shown
# Procedure, shortened: as §1
# ETV1 = ETV1 (Homo sapiens, UniProt P50549 1-477); conditions: protein: recombinant; tags: N-terminal GST; dsDNA, one strand shown
# Procedure, shortened: as §1
# Sequence of ELF4 (Q99607 whole entry): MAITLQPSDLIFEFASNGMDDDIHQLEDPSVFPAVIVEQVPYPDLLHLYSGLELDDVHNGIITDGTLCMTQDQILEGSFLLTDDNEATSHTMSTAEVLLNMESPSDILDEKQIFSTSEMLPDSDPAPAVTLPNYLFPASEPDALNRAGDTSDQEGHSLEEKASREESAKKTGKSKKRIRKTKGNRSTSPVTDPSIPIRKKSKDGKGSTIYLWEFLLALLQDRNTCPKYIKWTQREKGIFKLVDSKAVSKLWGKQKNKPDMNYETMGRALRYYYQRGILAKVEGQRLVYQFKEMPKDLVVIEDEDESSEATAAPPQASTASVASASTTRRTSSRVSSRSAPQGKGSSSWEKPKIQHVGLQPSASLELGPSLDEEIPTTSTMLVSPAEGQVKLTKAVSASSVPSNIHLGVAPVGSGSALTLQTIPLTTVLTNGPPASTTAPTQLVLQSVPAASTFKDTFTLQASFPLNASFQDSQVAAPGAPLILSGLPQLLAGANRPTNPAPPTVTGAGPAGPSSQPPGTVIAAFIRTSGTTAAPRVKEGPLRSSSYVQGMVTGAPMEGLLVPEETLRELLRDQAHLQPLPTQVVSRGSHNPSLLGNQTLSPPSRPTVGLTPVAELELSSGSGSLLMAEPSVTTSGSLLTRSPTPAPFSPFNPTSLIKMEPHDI
# Sequence of CRX (O43186 whole entry): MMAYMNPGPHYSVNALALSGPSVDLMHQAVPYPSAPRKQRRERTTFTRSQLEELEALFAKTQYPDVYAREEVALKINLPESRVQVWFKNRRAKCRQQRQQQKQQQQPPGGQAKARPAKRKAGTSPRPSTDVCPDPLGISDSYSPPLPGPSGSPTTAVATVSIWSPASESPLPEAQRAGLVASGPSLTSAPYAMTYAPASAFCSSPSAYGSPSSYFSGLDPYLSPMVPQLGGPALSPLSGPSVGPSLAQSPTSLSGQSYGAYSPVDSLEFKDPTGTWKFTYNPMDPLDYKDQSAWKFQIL
# Sequence of ETV1 (P50549 whole entry): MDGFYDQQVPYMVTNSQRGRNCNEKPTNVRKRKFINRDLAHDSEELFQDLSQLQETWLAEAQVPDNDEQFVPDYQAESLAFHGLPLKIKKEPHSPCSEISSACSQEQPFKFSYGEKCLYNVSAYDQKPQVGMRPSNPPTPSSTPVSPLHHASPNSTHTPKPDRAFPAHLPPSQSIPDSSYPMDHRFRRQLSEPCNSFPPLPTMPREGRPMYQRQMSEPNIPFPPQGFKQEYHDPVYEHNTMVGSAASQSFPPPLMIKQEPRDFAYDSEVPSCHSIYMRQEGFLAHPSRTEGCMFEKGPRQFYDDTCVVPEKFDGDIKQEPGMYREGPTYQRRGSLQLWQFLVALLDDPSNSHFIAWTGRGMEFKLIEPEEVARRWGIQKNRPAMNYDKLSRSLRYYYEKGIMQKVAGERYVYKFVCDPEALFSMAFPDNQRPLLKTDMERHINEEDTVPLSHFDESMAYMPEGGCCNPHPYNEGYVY
# Sequence of HSF1 (Q00613 whole entry): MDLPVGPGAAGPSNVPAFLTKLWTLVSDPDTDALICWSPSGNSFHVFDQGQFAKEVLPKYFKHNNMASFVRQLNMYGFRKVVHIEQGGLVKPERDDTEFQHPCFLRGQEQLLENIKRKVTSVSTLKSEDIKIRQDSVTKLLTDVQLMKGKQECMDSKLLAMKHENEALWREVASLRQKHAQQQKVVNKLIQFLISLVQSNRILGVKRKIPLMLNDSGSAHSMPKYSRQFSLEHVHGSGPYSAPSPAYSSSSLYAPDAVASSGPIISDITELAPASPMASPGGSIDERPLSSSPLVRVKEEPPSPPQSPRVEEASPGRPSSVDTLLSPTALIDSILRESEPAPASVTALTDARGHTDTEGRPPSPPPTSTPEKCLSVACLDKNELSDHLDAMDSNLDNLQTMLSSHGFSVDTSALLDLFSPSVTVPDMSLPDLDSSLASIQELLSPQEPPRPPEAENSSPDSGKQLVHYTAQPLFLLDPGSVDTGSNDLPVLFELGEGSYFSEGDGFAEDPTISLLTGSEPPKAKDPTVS
# Sequence of ELF1 (P32519 whole entry): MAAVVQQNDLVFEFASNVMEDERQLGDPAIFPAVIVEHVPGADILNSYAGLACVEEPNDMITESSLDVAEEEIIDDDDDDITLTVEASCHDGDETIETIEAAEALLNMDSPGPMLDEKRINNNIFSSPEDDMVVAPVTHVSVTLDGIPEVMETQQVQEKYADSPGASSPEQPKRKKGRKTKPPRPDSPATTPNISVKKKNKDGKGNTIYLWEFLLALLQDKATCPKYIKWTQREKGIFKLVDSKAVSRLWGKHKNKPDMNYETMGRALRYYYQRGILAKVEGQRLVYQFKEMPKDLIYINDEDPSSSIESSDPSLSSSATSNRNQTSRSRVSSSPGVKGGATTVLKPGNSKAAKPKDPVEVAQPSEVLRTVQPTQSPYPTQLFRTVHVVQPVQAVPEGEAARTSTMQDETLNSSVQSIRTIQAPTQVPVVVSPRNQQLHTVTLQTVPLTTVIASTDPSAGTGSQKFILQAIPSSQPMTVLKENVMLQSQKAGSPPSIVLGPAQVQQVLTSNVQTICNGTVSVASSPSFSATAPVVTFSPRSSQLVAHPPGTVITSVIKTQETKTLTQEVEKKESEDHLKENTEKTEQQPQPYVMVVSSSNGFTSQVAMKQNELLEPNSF
# Sequence of ETV5 (P41161 whole entry): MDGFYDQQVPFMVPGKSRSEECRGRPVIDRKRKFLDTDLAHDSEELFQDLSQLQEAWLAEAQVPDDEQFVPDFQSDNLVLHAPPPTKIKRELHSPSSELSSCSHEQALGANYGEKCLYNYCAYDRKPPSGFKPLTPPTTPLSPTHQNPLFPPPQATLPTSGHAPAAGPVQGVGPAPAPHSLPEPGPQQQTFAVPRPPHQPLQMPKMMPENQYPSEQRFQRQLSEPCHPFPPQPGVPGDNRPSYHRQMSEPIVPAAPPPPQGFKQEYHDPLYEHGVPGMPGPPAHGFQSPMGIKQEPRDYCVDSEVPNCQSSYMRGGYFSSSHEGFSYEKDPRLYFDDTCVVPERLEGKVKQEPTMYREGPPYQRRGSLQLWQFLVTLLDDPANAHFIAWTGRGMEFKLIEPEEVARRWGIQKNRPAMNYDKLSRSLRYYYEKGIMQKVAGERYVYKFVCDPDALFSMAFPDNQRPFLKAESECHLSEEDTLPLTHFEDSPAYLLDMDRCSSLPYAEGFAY
# Sequence of SPIB (Q01892 whole entry): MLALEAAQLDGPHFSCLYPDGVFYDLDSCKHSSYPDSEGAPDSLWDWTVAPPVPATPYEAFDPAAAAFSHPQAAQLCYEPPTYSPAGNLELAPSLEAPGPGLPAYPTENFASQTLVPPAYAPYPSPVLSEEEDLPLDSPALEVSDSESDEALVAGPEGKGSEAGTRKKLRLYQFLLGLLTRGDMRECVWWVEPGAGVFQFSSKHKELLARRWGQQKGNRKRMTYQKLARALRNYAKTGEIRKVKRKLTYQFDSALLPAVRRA
sequence,measurement,setting,value
TCCCCC,binding signal,FLI1,"1.59 fold enrichment (6-mer frequency, TF over GST control)"
same,binding signal,ELK1,"1.54 fold enrichment (6-mer frequency, TF over GST control)"
same,binding signal,GABPA,"1.44 fold enrichment (6-mer frequency, TF over GST control)"
same,binding signal,ERG,"1.48 fold enrichment (6-mer frequency, TF over GST control)"
same,binding signal,ELF1,"1.58 fold enrichment (6-mer frequency, TF over GST control)"
same,binding signal,EHF,"1.52 fold enrichment (6-mer frequency, TF over GST control)"
same,binding signal,SPI1,"1.46 fold enrichment (6-mer frequency, TF over GST control)"
same,binding signal,SPIB,"1.53 fold enrichment (6-mer frequency, TF over GST control)"
same,binding signal,ELK3,"1.27 fold enrichment (6-mer frequency, TF over GST control)"
same,binding signal,FEV,"1.44 fold enrichment (6-mer frequency, TF over GST control)"
same,binding signal,ETV5,"1.48 fold enrichment (6-mer frequency, TF over GST control)"
same,binding signal,HSF1,"1.41 fold enrichment (6-mer frequency, TF over GST control)"
same,binding signal,SPIC,"1.44 fold enrichment (6-mer frequency, TF over GST control)"
same,binding signal,ELF4,"1.53 fold enrichment (6-mer frequency, TF over GST control)"
same,binding signal,ELK4,"1.57 fold enrichment (6-mer frequency, TF over GST control)"
same,binding signal,ETV2,"1.53 fold enrichment (6-mer frequency, TF over GST control)"
same,binding signal,ELF3,"1.42 fold enrichment (6-mer frequency, TF over GST control)"
same,binding signal,CRX,"1.45 fold enrichment (6-mer frequency, TF over GST control)"
same,binding signal,ETV1,"1.46 fold enrichment (6-mer frequency, TF over GST control)"
